MEKK3 PB1 HTS – MEKK3-MEK5 PB1 interaction, increase or decrease; bead-based flow cytometry, Alexa488-MEK5 binding to MEKK3; actives lie on both sides; 0 = blocked by unlabeled MEK5, 100 = vehicle; binding response (% of control), % at 10 µM; 290,000 compounds, 1.4% hits; AID 1529;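 active = binding response more than 3 SD above or below the average of its plate-row segment, actives on both sides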;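 also: Alexa488 bead fluorescence after subtracting the streptavidin-only scavenger bead signal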
Target sequence (Q99759 whole entry, looked up): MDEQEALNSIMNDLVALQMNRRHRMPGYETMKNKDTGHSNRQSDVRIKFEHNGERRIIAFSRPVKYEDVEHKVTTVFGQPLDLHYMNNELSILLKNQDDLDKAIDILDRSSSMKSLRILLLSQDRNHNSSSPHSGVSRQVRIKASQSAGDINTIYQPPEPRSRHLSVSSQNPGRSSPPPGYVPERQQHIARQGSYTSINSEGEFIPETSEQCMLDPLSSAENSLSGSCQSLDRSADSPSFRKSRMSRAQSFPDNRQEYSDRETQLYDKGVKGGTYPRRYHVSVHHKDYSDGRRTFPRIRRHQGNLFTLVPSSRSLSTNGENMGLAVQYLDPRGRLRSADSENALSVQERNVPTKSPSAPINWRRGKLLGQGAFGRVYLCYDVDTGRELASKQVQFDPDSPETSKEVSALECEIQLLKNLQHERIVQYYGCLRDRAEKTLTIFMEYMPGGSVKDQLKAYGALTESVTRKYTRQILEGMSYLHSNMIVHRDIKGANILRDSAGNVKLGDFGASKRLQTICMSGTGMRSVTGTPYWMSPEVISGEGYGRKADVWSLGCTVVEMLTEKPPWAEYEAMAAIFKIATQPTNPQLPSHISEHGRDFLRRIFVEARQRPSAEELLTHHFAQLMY
ANO1 block – inhibitors of mouse TMEM16A calcium-activated chloride channel; AID 588511; 310,000 compounds, 1.2% hits; normalized B-score (activity score, 25-100; higher = stronger inhibition) at 10 µM; HEK293 TMEM16A/YFP iodide influx fluorescence, ionomycin;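 active = ratio plate-corrected score three or more library SD toward inhibition, starting fluorescence score within five deviations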;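 also: score derived from kinetic fluorescence span divided by baseline fluorescence per well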
NTR1 agonist – agonists of human neurotensin receptor NTR1. P30989. NTR1-U2OS beta-arrestin-GFP spot imaging, agonist mode. activation, % at 20 µM. 330,000 compounds, 0.17% hits. AID 493036;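 active = activation at or above 40% of the spot to cytoplasm intensity ratio, with at least 20 cells analyzed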;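 also: 0% = DMSO without peptide and 100% = 100 nM NTR1 peptide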
MEKK2 mut-MEK5 – signal of MEK5 binding to mutant human MEKK2 PB1 domain; 290,000 compounds, 0.35% hits; percent response, % at 10 µM; bead flow cytometry, Alexa488-MEK5 binding to MEKK2 mutant; in the data active = percent response above about 24%, passing the limit was not always enough
ANO1 activ – activators or potentiators of mouse TMEM16A chloride channel | HEK293 TMEM16A/YFP-H148Q/I152L, iodide quench fluorescence; hits give low values | B-score at 10 µM | 340,000 compounds, 0.3% hits | AID 623877;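 active = fluorescence-ratio B-score plate-corrected deviation score at least 3 library SD below zero, with starting fluorescence score within 5 deviations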;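 also: channel opened by trigger with iodide after compound preincubation; score built on the fluorescence ratio of max minus min over baseline; more negative score means more quench and so TMEM16A activation or potentiation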
MEKK2wt PB1 HTS – raises or lowers MEK5 binding to wildtype human MEKK2 PB1 domain; AID 1531; binding response (% of control), % at 10 µM; 290,000 compounds, 1.1% hits; Q9Y2U5; bead flow cytometry, Alexa488-MEK5 binding to MEKK2 WT; actives lie on both sides; in the data active = binding response below about 67% or above about 130%
TMEM16A reconf – re-confirmation of mouse TMEM16A chloride channel inhibitors. AID 652189. 2,300 compounds, 39% hits. HEK293 TMEM16A/YFP-H148Q, iodide quench fluorescence; ionomycin added to raise cell calcium. inhibition, % at 10 µM. shares compounds with ANO1 block;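 active = mean duplicate percent inhibition, scaled so buffer wells are 0 and the reference blocker 100, over three buffer SD above buffer mean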
HEK293 Ca mobil – calcium mobilization counter-screen hit for TMEM16A inhibitor series; calcium response (% of ionomycin), % at 10 µM; AID 652231; shares compounds with ANO1 block; 2,300 compounds, 2% hits; TMEM16A/YFP HEK293, Fluo4 calcium mobilization;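 active = duplicate-averaged calcium signal over 20% of the ionomycin maximum, relative to buffer baseline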;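 also: each well's signal is peak minus trough fluorescence divided by its pre-addition baseline; 0% = buffer wells and 100% = ionomycin wells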
YFP-HEK293 quench – counter-screen for TMEM16A inhibitors: effect in parental YFP-HEK293 cells | shares compounds with ANO1 block | iodide YFP quench, ionomycin | YFP ratio F(max-min)/F0 at 10 µM | 2,300 tested, under 10 active | AID 652233;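 active = yellow fluorescent protein signal ratio exceeding the buffer control mean by over 5 SD of those controls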;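 also: ratio is mean of duplicate wells from kinetic YFP trace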
ClC-1 rat inh – selectivity of TMEM16A inhibitors: inhibition of rat ClC-1 chloride channel; 2,300 tested, under 10 active; AID 652236; CHO ClC-1-YFP, iodide influx fluorescence quench; iodide control reads 0, buffer control 100; shares compounds with ANO1 block; ratio percent, % at 10 µM;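 active = duplicate-mean ratio percent above the mean of iodide-only control wells, which defines zero, plus 5 of their SD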;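 also: higher percent means stronger block of ClC-1 iodide influx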
* marks the source's active call; other numbers are inactive results. Most compounds without a hit are left out; they make up all but 3.4% or so of the library.

What do the screens show for `O=C(Nc1ccncc1)c1ccc(Cl)c(S(=O)(=O)N2CCc3ccccc32)c1`?
ANO1 block: 25*; NTR1 agonist: 8; ANO1 activ: inactive; TMEM16A reconf: 32%*; HEK293 Ca mobil: inactive; YFP-HEK293 quench: -1.1; ClC-1 rat inh: -30

What do the screens show for `O=C(CN(C1CCCCC1)S(=O)(=O)c1ccc(Br)cc1)NCc1cccnc1`?
MEKK3 PB1 HTS: 96; ANO1 block: inactive; NTR1 agonist: 3; MEKK2 mut-MEK5: -6; ANO1 activ: inactive; MEKK2wt PB1 HTS: 88

How did COc1ccccc1CNc1ncnc2sccc12 do in these assays?
MEKK3 PB1 HTS: 100; ANO1 block: 25*; NTR1 agonist: 0; MEKK2 mut-MEK5: -1; ANO1 activ: inactive; MEKK2wt PB1 HTS: 96; TMEM16A reconf: inactive; HEK293 Ca mobil: inactive; YFP-HEK293 quench: -0.89; ClC-1 rat inh: -15

Results for COC(=O)c1ccc(NS(=O)(=O)N(C)C)cc1 ?
MEKK3 PB1 HTS: 103; ANO1 block: inactive; NTR1 agonist: 5; MEKK2 mut-MEK5: 3; ANO1 activ: inactive; MEKK2wt PB1 HTS: 101

What do the screens show for `Clc1ccccc1CSC1=NCCCN1`?
MEKK3 PB1 HTS: 102; ANO1 block: 100*; NTR1 agonist: 1; MEKK2 mut-MEK5: 0; ANO1 activ: inactive; MEKK2wt PB1 HTS: 93; TMEM16A reconf: inactive; HEK293 Ca mobil: inactive; YFP-HEK293 quench: -1.1; ClC-1 rat inh: -11

How did Cc1cccc(C(=O)NCc2nnc(SCC(=O)NC(C)c3ccccc3)n2C)c1 (stereo unspecified) do in these assays?
MEKK3 PB1 HTS: 103; ANO1 block: inactive; NTR1 agonist: 2; MEKK2 mut-MEK5: 2; ANO1 activ: inactive; MEKK2wt PB1 HTS: 100

What do the screens show for `COc1ccc(C2=CC(=O)C=CC2=O)cc1`?
MEKK3 PB1 HTS: 90; MEKK2 mut-MEK5: 2; MEKK2wt PB1 HTS: 88

Results for Cc1ccc(C)c(N2CCN(S(=O)(=O)c3csc(C(N)=O)c3)CC2)c1 ?
MEKK3 PB1 HTS: 98; ANO1 block: 25*; NTR1 agonist: 2; MEKK2 mut-MEK5: 0; ANO1 activ: inactive; MEKK2wt PB1 HTS: 101; TMEM16A reconf: inactive; HEK293 Ca mobil: inactive; YFP-HEK293 quench: -0.88; ClC-1 rat inh: 0

How did CC(C)c1ccc(OCC(=O)NNC(=S)NC(=O)c2ccco2)c(Br)c1 do in these assays?
MEKK3 PB1 HTS: 105; ANO1 block: inactive; NTR1 agonist: 5; MEKK2 mut-MEK5: -1; ANO1 activ: inactive; MEKK2wt PB1 HTS: 102

Results for O=C(N/N=C/C=C/c1ccccc1)NC1CCCCC1 ?
MEKK3 PB1 HTS: 107; ANO1 block: inactive; NTR1 agonist: 2; MEKK2 mut-MEK5: 1; ANO1 activ: inactive; MEKK2wt PB1 HTS: 100

Results for O=S1(=O)CC/C(=N\O)c2ccccc21 ?
MEKK3 PB1 HTS: 114; ANO1 block: 25*; NTR1 agonist: 5; MEKK2 mut-MEK5: 7; ANO1 activ: inactive; MEKK2wt PB1 HTS: 110; TMEM16A reconf: inactive; HEK293 Ca mobil: inactive; YFP-HEK293 quench: -1.2; ClC-1 rat inh: -4

What do the screens show for `CCCCOc1ccccc1Cn1c(=O)oc2ccc(C)cc21`?
MEKK3 PB1 HTS: 89; ANO1 block: 100*; NTR1 agonist: 10; MEKK2 mut-MEK5: -6; ANO1 activ: inactive; MEKK2wt PB1 HTS: 88; TMEM16A reconf: inactive; HEK293 Ca mobil: inactive; YFP-HEK293 quench: -1.2; ClC-1 rat inh: -8

How did OCC1(Cc2ccc(F)cc2F)CCCN(CCCc2ccccc2)C1 (stereo unspecified) do in these assays?
MEKK3 PB1 HTS: 105; ANO1 block: inactive; NTR1 agonist: 1; MEKK2 mut-MEK5: 9; ANO1 activ: inactive; MEKK2wt PB1 HTS: 114

How did COc1cc(Nc2nc3ccccc3n3nnnc23)cc(OC)c1OC do in these assays?
MEKK3 PB1 HTS: 98; ANO1 block: inactive; NTR1 agonist: 4; MEKK2 mut-MEK5: 1; ANO1 activ: inactive; MEKK2wt PB1 HTS: 101; TMEM16A reconf: inactive; HEK293 Ca mobil: inactive; YFP-HEK293 quench: -0.81; ClC-1 rat inh: -4

Results for COc1cc2ncnc(Nc3ccc4c(c3)OCO4)c2cc1OC ?
MEKK3 PB1 HTS: 98; ANO1 block: inactive; NTR1 agonist: 0; MEKK2 mut-MEK5: 1; ANO1 activ: inactive; MEKK2wt PB1 HTS: 100; TMEM16A reconf: inactive; HEK293 Ca mobil: inactive; YFP-HEK293 quench: -0.89; ClC-1 rat inh: -4

Results for COc1c(O)cc2c(c1O)C1OC(CO)C(O)C(O)C1OC2=O (stereo unspecified) ?
ANO1 block: inactive; NTR1 agonist: 2; ANO1 activ: inactive

What do the screens show for `COc1cccc(NC(=O)Nc2nc(-c3ccc(OC)c(OC)c3)cs2)c1`?
MEKK3 PB1 HTS: 104; ANO1 block: 25*; NTR1 agonist: 0; MEKK2 mut-MEK5: 8; ANO1 activ: inactive; MEKK2wt PB1 HTS: 100; TMEM16A reconf: 20%*; HEK293 Ca mobil: inactive; YFP-HEK293 quench: -1.1; ClC-1 rat inh: -4

Results for CCCc1cc(C(N)=O)c(NC(C)=O)s1 ?
MEKK3 PB1 HTS: 100; ANO1 block: 100*; NTR1 agonist: 0; MEKK2 mut-MEK5: 3; ANO1 activ: inactive; MEKK2wt PB1 HTS: 98; TMEM16A reconf: inactive; HEK293 Ca mobil: inactive; YFP-HEK293 quench: -0.92; ClC-1 rat inh: -14

How did CCOc1ccccc1NC1=NCC(=O)N1Cc1ccc(F)cc1 do in these assays?
MEKK3 PB1 HTS: 110; ANO1 block: inactive; NTR1 agonist: 2; MEKK2 mut-MEK5: 4; ANO1 activ: inactive; MEKK2wt PB1 HTS: 104

How did CCNC(=S)N/N=C(\C)c1ccc2ccccc2c1OC(F)F do in these assays?
MEKK3 PB1 HTS: 95; ANO1 block: inactive; NTR1 agonist: 6; MEKK2 mut-MEK5: -8; ANO1 activ: inactive; MEKK2wt PB1 HTS: 91
